# Assay outcomes (PubChem BioAssay)
# KB-V1 cytotox: KB-V1 MDR subline cytotoxicity. KB-V1 MDR cells viability, CellTiter-Glo, 72 h. hit rate 3.4% among 400,000. Potency, µM (doses to about 46.1 µM), actives largely listed as cytotoxic. AID 1347076; further: nearly all actives have a fitted effect of over 60% in size
#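 Following 72 h at 37 degrees C with compound, KB-V1 cell viability was read by CellTiter-Glo luminescence, medium being phenol-red-free DMEM plus 10% FBS; concentration-response parameters came from normalized, curve-fitted qHTS data.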
# MCF10A rereplic: induces DNA re-replication in MCF 10a normal breast cells; Potency, µM (highest dose often 46.1 µM), hits mostly activators; hit rate 2.9% among 350,000; MCF 10A DNA re-replication, Hoechst nuclear intensity, 48 h; further: nearly all actives have a fitted effect of over 50% in size
# KB-3-1 tox: KB-3-1 parental cell cytotoxicity. hit rate 1.4% among 400,000. AID 1347075. KB-3-1 viability, CellTiter-Glo ATP luminescence, 72 h. Potency, µM (highest dose often 46.1 µM), most hits filed as cytotoxic; further: nearly all actives have a fitted effect of over 60% in size
#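 Viability of parental KB-3-1 cells, measured by CellTiter-Glo luminescence, followed a 72 h incubation at 37 °C with pinned compounds in phenol-red-free DMEM containing 10% FBS.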
# SW480 rerep: DNA re-replication induction in SW480 cells; AID 624297; Potency, µM (series often up to 46.1 µM), hits mostly activators; SW480 DNA re-replication, Hoechst DNA content imaging, 48 h; hit rate 1.8% among 340,000; further: nearly all actives have a fitted effect of over 55% in size
#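 Image-based DNA-content assay: after two days of treatment, nuclei were labelled with the DNA dye Hoechst and imaged, and hits were compounds raising the count of nuclei showing high fluorescence intensity.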
# ELG1 DNA repair: ELG1-dependent DNA repair inhibition. hit rate 2.3% among 330,000. HEK293T ELG1-luciferase reporter, luminescence, 16 h; DNA damage induced by 5-fluorouridine. Potency, µM (doses to about 46.1 µM), actives largely listed as inhibitors. AID 504467; further: nearly all actives have a fitted effect of over 55% in size
#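 Step one: seed 2,000 cells per well. Step two: pin-transfer compound or DMSO alongside 5-fluorouridine. Step three: incubate 16 hr, 37 °C, 5% CO2. Step four: add ONE-Glo, wait 30 min, read luminescence.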
# Hits are given with their value; - = inactive; ? = inconclusive; . = no result given; [ ] = dose if it differs, or a comment. An excerpt weighted towards active compounds, which were near 8.1% of everything screened. The call rests on the fitted dose curve; in most records, active means well fitted curve in the direction sought with a large enough effect; inconclusive means small, poorly fitted or top-dose-only effect, or another doubt; inactive means no such curve, though single readings can be large; an effect the other way counts as inactive or inconclusive.
SMILES,KB-V1 cytotox,MCF10A rereplic,KB-3-1 tox,SW480 rerep,ELG1 DNA repair
CCOC(=O)c1cnc(-n2nc(C)cc2C)nc1NCc1ccc2c(c1)OCO2,?,?,?,?,21µM
O=C(Nc1cccc(Cl)c1)c1ccc2c(c1)OCCO2,-,-,-,-,?
COc1ccc(CCNc2nc(N3CCCCC3)nc(N3CCCCC3)n2)cc1OC,?,?,?,?,21µM
COC(=O)/C(=C\c1ccc2c(c1)c1ccccc1n2C)NC(=O)c1ccccc1,-,?,-,?,20.6µM
COc1ccc(S(=O)(=O)N(CC(=O)O)c2ccccc2)cc1,-,3.7µM,-,-,-
CC(C)c1c(C(=O)N/N=C2\CCc3ccccc32)nnn1-c1nonc1N,-,-,-,-,-
COCCCNC(=O)C1CCN(c2nn3cc(-c4ccc(F)cc4)nc3s2)CC1,-,.,-,.,.
O=C(NCc1cccc(Cl)c1)c1cc(COc2ccc3ncccc3c2)on1,3.26µM,-,11.6µM,-,?
CNc1ccc(Br)cc(C(=O)/C=C/c2cccc(Cl)c2Cl)c1=O,?,16.4µM,16.4µM,-,-
CCc1nc2ccccc2n(CCOCCn2c(=O)c(CC)nc3ccccc32)c1=O,-,-,-,-,23µM
Cc1nn2c(NCCN3CCOCC3)c3c(nc2c1-c1ccccc1)CCCC3,?,?,-,-,16µM
O=C(OCN1C(=O)C(=O)c2ccccc21)c1ccc(Cl)cc1,-,-,-,-,-
COc1cc(NS(=O)(=O)c2cc3[nH]c(=O)c(=O)[nH]c3cc2C)cc(OC)c1OC,-,-,?,-,-
NC(=O)CC[C@H](NC(=O)c1ccc(Cl)cc1)C(=O)NNC(=O)COc1cccc(Br)c1,-,-,-,-,-
COc1ccc(CCNc2oc(COc3ccc(Br)cc3)nc2C#N)cc1OC,?,?,?,-,21µM
COc1ccc2c(c1)c(CC(=O)Nc1ccc(C)cc1)c(C)n2C(=O)c1ccc(Cl)cc1,-,?,?,-,?
COc1ccc(/C=C/C(=O)OCCC(C)C)cc1,.,-,.,-,.
CC(=O)Nc1cccc(C(=O)/C=C/c2ccc(F)cc2)c1,?,9.2µM,-,?,?
CC(=O)Nc1ccc(C(=O)OCC(=O)Nc2c(C)n(C)n(-c3ccccc3)c2=O)cc1,-,-,-,-,?
Cc1cncc(NCc2ccc3c(c2)OCO3)n1,-,.,-,.,.
Cc1ccc(OCc2cc(C(=O)N(C)CCc3ccccn3)no2)cc1C,-,?,-,?,?
CCOc1ccc(NC(=O)c2c(NC(=O)CNCCN3CCOCC3)sc3c2CCC3)cc1,-,-,-,7.3µM,?
CCc1ccc(-n2nc3cc(C)c(NC(=O)c4cc(Cl)ccc4OC)cc3n2)cc1,-,.,-,.,.
N=c1n(CCN2CCCC2)c2ccccc2n1CC(O)c1ccc(Cl)c(Cl)c1 (configuration not stated),-,23µM,-,?,?
O=C(N/N=C/c1ccc2c(c1)OCO2)c1cc(-c2ccco2)nc2ccccc12,?,?,?,14.6µM,-
COc1ccc(CCn2c(Br)nc3c2c(=O)[nH]c(=O)n3C)cc1,4.11µM,-,5.17µM,?,-
Cc1ccc2c(c1)NC(=O)CC(c1ccccc1)=N2,-,-,-,-,?
CCc1ccc2c(c1)c(=O)c(C(=O)c1ccccc1)cn2CC(=O)Nc1ccc(C)c(Cl)c1,-,.,-,.,.
COc1ccccc1NC(C)C(=O)c1c(C)[nH]c2ccccc12 (configuration not stated),-,.,-,.,.
COc1ccccc1-n1c(SCC(=O)NC2CCS(=O)(=O)C2)nc2cc([N+](=O)[O-])ccc21 (configuration not stated),-,-,-,-,-
